# An excerpt weighted towards active compounds, which were near 3.5% of everything screened.
# FBW7 act = FBW7 E3 ligase activators, primary screen, biochemical, AlphaScreen, human. normalized activity (activation), % at 26.1 µM. 650,000 compounds, 0.13% hits. AlphaScreen FBW7–phospho-cyclin E peptide binding, activator screen. F-box/WD repeat-containing protein 7 (Homo sapiens), Q969H0; in the data active = normalized activity above about 1.9%;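 also: purified mutant Fbw7 with reduced substrate affinity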
# TEAD-YAP block = TEAD-YAP interaction inhibition, primary screen, TEAD-YAP interaction inhibitor project, luminescence, HEK-TIYL cells; TEAD-Gal4/YAP UAS-luciferase luminescence; inhibition, % at 9.12 µM; 640,000 compounds, 1.4% hits; in the data active = inhibition above about 32%
# GPR151 activ = activators of human GPR151, primary screen, cell-based, PathHunter beta-arrestin, luminescence; AID 1508602, 2020; G-protein coupled receptor 151 (Homo sapiens), Q8TDV0; activation, % at 11.2 µM; PathHunter beta-arrestin GPR151 cells; 650,000 compounds, 1% hits; in the data active = activation above about 4.9%
# Target sequence (Q8TDV0 whole entry, looked up): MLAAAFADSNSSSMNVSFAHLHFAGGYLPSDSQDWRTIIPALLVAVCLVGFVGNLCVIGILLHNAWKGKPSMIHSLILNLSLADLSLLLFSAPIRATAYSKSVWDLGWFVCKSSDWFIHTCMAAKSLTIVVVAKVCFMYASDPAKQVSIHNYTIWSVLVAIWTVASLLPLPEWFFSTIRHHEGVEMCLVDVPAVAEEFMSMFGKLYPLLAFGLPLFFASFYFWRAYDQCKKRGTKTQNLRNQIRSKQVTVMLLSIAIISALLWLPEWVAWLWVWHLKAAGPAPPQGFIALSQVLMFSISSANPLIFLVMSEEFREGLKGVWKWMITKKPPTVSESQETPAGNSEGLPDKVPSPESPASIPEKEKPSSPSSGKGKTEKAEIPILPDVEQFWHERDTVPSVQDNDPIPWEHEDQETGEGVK
# MITF primary = MITF inhibitors, primary screen, biochemical, AlphaScreen, human; Microphthalmia-associated transcription factor (Homo sapiens), O75030; AlphaScreen MITF homodimerization, bead proximity signal; inhibition, % at 2.6 µM; 650,000 compounds, 0.91% hits; in the data active = inhibition above about 50%
# MITF inh conf = MITF inhibitors, retest of hits, confirmation, biochemical, AlphaScreen, triplicate; shares compounds with MITF primary; AlphaScreen MITF homodimerization, biotin/His-MITF beads; inhibition, % at 2.6 µM; 4,700 compounds, 16% hits; AID 1259372, 2018;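 active = inhibition above a cutoff derived from the DMSO control wells, cut at about 28% in these data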;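 also: inhibitors lower the bead chemiluminescence by keeping MITF from dimerizing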
# AS interf ctr = AlphaScreen optical interference compounds, counter-screen for MITF inhibitor project, biochemical, triplicate | LysRS AlphaScreen counterscreen, signal interference | shares compounds with MITF primary | inhibition, % at 2.6 µM | AID 1259376, 2018 | 4,700 compounds, 7.6% hits;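 active = inhibition above a cutoff derived from the DMSO control wells, cut at about 30% in these data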
# Numbers stand for hits; – = inactive; · = no result shown; ! = not confirmed by another sample.
SMILES,FBW7 act,TEAD-YAP block,GPR151 activ,MITF primary,others
Cc1c(-n2c(SC/C=C\Cl)nc3ccccc3c2=O)c(=O)n(-c2ccccc2)n1C,–,–,–,–,
Fc1ccc(-c2cc(N3CCN(c4ccccn4)CC3)nc(-c3cccnc3)n2)cc1,–,–,–,73.2,MITF inh conf=–;AS interf ctr=–
O=[N+]([O-])c1ccccc1CN1CCN(S(=O)(=O)Cc2ccccc2)CC1,–,–,–,70,MITF inh conf=–;AS interf ctr=–
O=C(c1csc(-n2cccc2)n1)N1CCN(c2ccccn2)CC1,–,–,–,60,MITF inh conf=–;AS interf ctr=–
N[C@@H](Cc1ccccc1)C(=O)N1CCC(Nc2ccc3[nH]ncc3c2)CC1,–,–,–,–,
COC(=O)c1c(N)sc(C(=O)Nc2ccccc2C)c1C,–,–,–,–,
O=C(Cc1ccc(Cl)cc1)Nc1ccc(C(=O)N2CCCCC2)cc1,–,–,–,–,
CCC(=O)N(CCN(Cc1ccccc1)C(=O)CC)Cc1ccccc1,–,–,–,–,
CC(NC(=O)C1CCN(Cc2ccccc2)CC1)c1ccccc1 (stereo not given),–,–,–,53,MITF inh conf=–;AS interf ctr=–
CSc1nnc2c(n1)OC(c1ccc(OC3CCCC3)cc1)Nc1ccccc1-2 (stereo not given),–,–,–,–,
Cc1sc2ncn(CC(=O)NCCCC(=O)Nc3ccc4c(c3)OCCO4)c(=O)c2c1C,–,–,–,–,
CCCCNc1nc(-c2cc(OC)ccc2OC)cs1,–,–,–,59.1,MITF inh conf=–;AS interf ctr=–
O=C(O)c1nsnc1C(O)C(O)C(=O)O (stereo not given),–,–,–,68,MITF inh conf=–;AS interf ctr=–
COc1cc(CN2CCN(C3CCC(c4ccccc4)CC3)CC2)cc(OC)c1OC (stereo not given),–,–,–,69,MITF inh conf=–;AS interf ctr=–
O=C1OC(OC(=O)c2ccco2)C(Nc2ccccc2)=C1Cl (stereo not given),–,–,–,71,MITF inh conf=–;AS interf ctr=–
O=C(Nc1ccccc1)c1csc(Br)n1,–,–,–,–,
Cc1ccc(C(C)C)cc1OCCCCn1ccnc1,–,–,–,53.5,MITF inh conf=–;AS interf ctr=–
Cc1ccc2nc(-c3ccc(N4C(=O)CC(N5CCC(N6CCCCC6)CC5)C4=O)cc3)sc2c1 (stereo not given),–,–,–,–,
O=C(c1ccc(F)cc1)N1CCN(Cc2ccc(Br)cc2)CC1,–,–,–,62,MITF inh conf=–;AS interf ctr=–
Cc1cc(NC(=O)C(C)NC2CCCC2)no1 (stereo not given),–,–,–,52,MITF inh conf=–;AS interf ctr=–
CC1CC(C)(C)NC(=S)N1CC(=O)Nc1cccc(Cl)c1 (stereo not given),–,–,–,–,
COc1ccc(OC)c(NC(=O)CN2CCN(Cc3ccccc3)CC2)c1,–,–,–,61.6,MITF inh conf=–;AS interf ctr=–
COc1ccc(CN2CCN(C(=O)c3ccccc3)CC2)c(OC)c1,–,–,–,60,MITF inh conf=–;AS interf ctr=–
COc1ccc(-c2cc(-c3ccccc3)c(C#N)c(S(=O)Cc3ccccc3)n2)cc1 (stereo not given),–,–,–,–,
C=CCn1c(N2CCC(C(=O)NCC(N)=O)CC2)nc2ccccc21,–,–,–,–,
SMILES,FBW7 act,TEAD-YAP block,GPR151 activ,MITF primary,others
COc1ccc(NC(=O)Cc2ccccc2[N+](=O)[O-])cc1Cl,–,–,–,–,
COc1cc(OC)c(OC)cc1CNc1cccc(C)c1,–,–,–,52,MITF inh conf=–;AS interf ctr=–
c1ccc(-n2ncc3c(Nc4cccc5c4CCCC5)ncnc32)cc1,–,–,–,–,
Fc1ccc(CN2CCN(Cc3cccc(Oc4ccccc4)c3)CC2)cc1,–,–,–,68,MITF inh conf=–;AS interf ctr=–
O=C(Cc1ccc(F)cc1)NCCc1ccc(F)cc1,–,–,–,–,
O=C(CS(=O)(=O)c1ccc(F)cc1)Nc1ccc(-c2nc3ccccc3[nH]2)cc1,–,–,–,–,
O=S(=O)(c1ccc2ccccc2c1)N1CCN(Cc2ccc(F)cc2)CC1,–,–,–,54,MITF inh conf=–;AS interf ctr=–
CCC(CC)CN1CCc2nnc(C(CC(C)C)NC(=O)c3ccco3)n2CC1 (stereo not given),–,–,–,–,
CCOc1cc(CN2CCN(Cc3ccc([N+](=O)[O-])cc3)CC2)ccc1OC,–,–,–,68.3,MITF inh conf=–;AS interf ctr=–
CC(C)CCNS(=O)(=O)c1ccc2[nH]c3nc(SCC(=O)Nc4cccc(Cl)c4)nnc3c2c1,–,–,–,–,
CCN1CCN(CCOc2cccc(C(F)(F)F)c2)CC1,–,–,–,60.7,MITF inh conf=–;AS interf ctr=–
Cc1ccc(-c2nc(C#N)c(N3CCN(C(=O)c4ccc(Cl)cc4)CC3)o2)cc1,–,–,–,68,MITF inh conf=–;AS interf ctr=–
CCOc1nc2cccc(C(=O)OC(C)OC(=O)OC3CCCCC3)c2n1Cc1ccc(-c2ccccc2-c2nn[nH]n2)cc1 (stereo not given),–,–,–,–,
O=C(CC1S/C(=N/N=C2\CSC(=O)N2)NC1=O)Nc1ccccc1 (stereo not given),–,–,–,65,MITF inh conf=66;AS interf ctr=100
CCOc1ccc(CN2CCN(Cc3cnc(N4CCOCC4)s3)CC2CCO)cc1 (stereo not given),–,–,–,–,
Nc1ccc(-c2nc3ccccc3s2)cc1N,–,–,–,–,
COc1ccc(-c2cn3c(C(=O)N4CCN(c5ccccc5OC)CC4)csc3n2)cc1,–,–,–,–,
COC(=O)c1ccc(NC(=O)CN2CCN(Cc3nc4ccccc4n3C)CC2)cc1,–,–,–,70,MITF inh conf=–;AS interf ctr=–
CC(=O)Nc1cccc(NC(=O)CSc2ccc(-c3nc4cc(C)c(C)cc4[nH]3)cn2)c1,–,–,–,–,
COc1ccc(CN2CCN(Cc3cccnc3)CC2)c(OC)c1OC,–,–,–,81,MITF inh conf=–;AS interf ctr=–
COc1cc(S(=O)(=O)N(Cc2ccccc2Cl)C2CCCC2)ccc1-n1cnnn1,–,–,–,–,
COc1ccccc1C(=O)NC1(C(F)(F)F)NC(=O)N(c2ccccc2)C1=O (stereo not given),–,–,–,88,MITF inh conf=–;AS interf ctr=–
COc1cc(CN2CCC(Cn3c(C)nc4ccccc43)CC2)cc(OC)c1,–,–,–,59,MITF inh conf=–;AS interf ctr=–
Fc1ccccc1-c1cnc2ccc(NCc3cccs3)nn12,–,–,–,53,MITF inh conf=–;AS interf ctr=–
COc1cccc(CN2CCN(C3CCC(C)CC3)CC2)c1 (stereo not given),–,–,–,70,MITF inh conf=–;AS interf ctr=–
COc1ccc(CN2CCN(Cc3ccc(SC)cc3)CC2)cc1OCc1ccccc1,–,–,–,55,MITF inh conf=–;AS interf ctr=–
NS(=O)(=O)c1cccc(NC(=O)CN2C(=O)NC3(CCCCC3)C2=O)c1,–,–,–,–,
C[C@@H](O)[C@@H]1NC(=O)[C@H]2CN(C(=O)OCc3ccccc3)CCN2C1=O,–,–,–,–,
CCN(CC(=O)Nc1cc(Cl)ccc1C)CC(=O)Nc1ccccc1N1CCOCC1,–,–,–,–,
